The values below come from PubChem BioAssay (NCI).

About 83,000 compounds went through this panel and 20% of them were active in at least one assay; those are over-represented in the sample as a whole.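 96-well plates, one dose, 48 hours. Percent growth reported; active if below 10.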 Activity calls are given as the source filed them.

The subject of the assay is TK-10 renal. The assay is described as follows: NCI-60 one-dose screen, 48 h (100 = growth as untreated, 0 = no growth, -100 = all killed). Particulars: 10 µM unless noted. Here is the method:
Growth inhibition of the TK-10 human tumor cell line is measured as a screen for anti-cancer activity. Cells are grown in 96 well plates and exposed to the test compound for 48 hours. Compounds are tested at a single concentration, which is 10^-5 M for most compounds. The reported endpoint is percent growth (GI% or GIPRCNT), where numbers from 0 - 100% represent growth inhibition, and numbers from -100% - 0 represent cell death. For example, a value of 40 represents 60% growth inhibition. A value of 0 means no net growth occurred over the course of the experiment. A value of -40 indicates 40% of cells at the beginning of the experiment died by the end of the experiment. A value of -100 means all cells are dead at the end of the experiment.
NCI-60 Human Tumor Cell Lines Screen was performed using the standard one-dose NCI protocol, which is described in more detail at https://dtp.cancer.gov/discovery_development/nci-60/default.htm.
Compounds with GIPRCNT values below 10 were considered active. Activity score was based on GIPRCNT using the following formula: […]
Score is 0 for GIPRCNT values of 100 or above, 50 for GIPRCNT values of 0, and 100 for GIPRCNT values of -100.
With `CC(C)(Sc1cc(C(C)(C)C)c(O)c(C(C)(C)C)c1)Sc1cc(C(C)(C)C)c(OC(=O)CCC(=O)O)c(C(C)(C)C)c1`, the growth is 60.5% (inactive).

With `COc1ccc(C/C(C)=C(\c2ccc(Cl)cc2)c2ccc(OCCN3CCCC3)cc2)cc1`, the growth is 87.6% (inactive).

In the case of `CC1=Nc2cnc(Nc3ccc(N4CCCCC4)cc3)nc2Nc2ccccc21`, the growth was 97.3% (inactive).

As for `O=S(=O)(Nc1cc(F)cc(F)c1)c1ccc(-c2cnc(C3CC3)o2)cc1`, the growth is 63.1% (inactive).

On to `CCOc1ccc(/C=C/C(=O)c2cccc(OCCCOc3cccc(C(=O)/C=C/c4ccc(OCC)cc4)c3)c2)cc1`, for which the growth was 120% (inactive).

Take `CCn1cc(C(=O)O)c(=O)c2cc(F)c(N3CCN(CC(=O)Nc4ccccc4)C(C)C3)c(F)c21` (stereo not given): the growth is 108% (inactive).

On to `Cc1ccc(S(=O)(=O)N2CCCN(c3nc(-c4ccccc4)nc4nc(-c5ccccc5)oc34)CC2)cc1`, for which the growth is 103% (inactive).

For the compound `COc1cc(/C=C/c2cn[nH]c2-c2ccc(C)cc2)cc(OC)c1OC`, the growth is 66% (inactive).

On to `O=C(/C=C/c1cn(-c2ccccc2)nc1-c1ccccc1)CCC(=O)NO`, for which the growth was 104% (inactive).

On to `COc1cc(N2C(=O)[C@H](Cl)C2c2ccc(SC)cc2)cc(OC)c1OC` (stereo not given in full), for which the growth was 49.1% (inactive).

Regarding `O=C(/C=C/c1ccccc1)c1cccc2ccccc12`, the growth is 22.5% (inactive).

For `O=CCCCOCc1ccccc1`, the growth was 97.7% (inactive).

Turning to `CC1=C2[C@@H](CC1)[C@]1(C)O[C@@](C3CCNCC3)(C[C@H]1OC(=O)CO)[C@H]2OC(=O)/C=C/c1ccccc1`, the growth is 97.3% (inactive).

In the case of `CCN(CC)CCCC(Cc1ccccc1)Nc1c2ccc(Cl)cc2nc2ccc(OC)cc12` (stereo not given), the growth is -2.6% (active).

Take `COc1ccc(C2[C@@H](c3ccccc3)C(=O)N2c2cc(OC)c(OC)c(OC)c2)cc1F` (stereo not given in full): the growth was 43.7% (inactive).

Regarding `COc1cc(-c2cc(-c3ccc(Nc4nc(Nc5ccc(Cl)cc5)nc(Nc5ccc(Cl)cc5)n4)cc3)no2)cc(OC)c1OC`, the growth was 108% (inactive).

With `COc1cc(/C=C2\C(=O)N(CCCOc3cc(O)c4c(=O)cc(-c5ccccc5)oc4c3)c3ccccc32)cc(OC)c1O`, the growth is 87% (inactive).

In the case of `CN(C)Cc1cc(C(C)(C)C)cc(Br)c1O`, the growth is 100% (inactive).

`Cn1c(=O)[nH]c(=O)c2nc3c(nc21)-c1ccccc1C3=O`: the growth was 102% (inactive).

In the case of `COC(=O)c1c2c(c(C)[n+]([O-])c1C)C(=O)C(NCc1ccccc1)=CC2=O`, the growth is 113% (inactive).

Turning to `CN(C)CCCNC(=O)c1cncnc1Nc1ccc2c(ccn2Cc2cccc(F)c2)c1`, the growth was 103% (inactive).

Regarding `C(=C(\C1=NCCN1)n1ccc2ccccc21)/c1ccccc1`, the growth was 89.2% (inactive).

With `Nc1ccc(Br)cc1C(F)(F)F`, the growth was 108% (inactive).

For `CCN(CCNc1ccc(C)c2sc3cc(Cl)ccc3c(=O)c12)CC(C)(C)O`, the growth is 75.7% (inactive).

As for `CCOC(=O)C/C(=N\Nc1cc(=O)[nH]c2ccc(OC)cc12)C(=O)OCC`, the growth is 114% (inactive).

As for `Cc1oc(-c2ccc(Cl)cc2)nc1C1=NN(C(=O)c2ccncc2)C(c2ccccc2)C1` (stereo not given), the growth was 114% (inactive).

On to `Cc1c2cnccc2c(C)c2c1c1cc(CO)ccc1n2C`, for which the growth was -27.7% (active).

Consider `C#CCOc1cccc(Nc2ncnc3cc(NC(=O)CCl)ccc23)c1`, for which the growth is -85% (active).

On to `Cc1ccc(Cc2cnc(NC(=O)/C=C/c3ccc(C)o3)s2)cc1`, for which the growth is 68% (inactive).

Consider `C[C@@H]1CN(c2cnc(C(=O)Nc3cc(F)cc4cccnc34)cn2)C[C@H](C)N1`, for which the growth was 72.2% (inactive).

`Cc1cccc(N=Nc2cccc(C)c2)c1`: the growth is 114% (inactive).

As to `COc1ccc(/C=N/NC(=O)Cn2c(-c3ccc(S(C)(=O)=O)cc3)nc3ccccc32)cc1`, the growth is 109% (inactive).

Regarding `CN1C(=O)/C(=C/c2ccc(C(=O)Nc3ncc(Cc4cc(Cl)ccc4Cl)s3)cc2)SC1=S`, the growth is 79.6% (inactive).

Regarding `COC1C(O)CC(OC2CC(OC3CC(O[C@@H]4C(=O)c5c(cc6cc(OC7CC(OC8CC(O)C(O)C(C)O8)C(O)C(C)O7)c(C)c(O)c6c5O)CC4[C@H](OC)C(=O)C(C)=O)OC(C)C3O)OC(C)C2O)OC1C` (stereo not given in full), the growth was -8.69% (active).

As for `CCCCCCCCn1ccc2cc(NC(=O)CN3CCN(c4cc(C)nc(Cl)n4)CC3)ccc21`, the growth was 95.1% (inactive).

On to `Cc1ccc(NC(=O)c2cc3ccccc3cc2O)c(C)c1`, for which the growth is 93.8% (inactive).

Take `COc1ccc(C2[C@@H](Cl)C(=O)N2c2cc(OC)c(OC)c(OC)c2)cc1Cl` (stereo not given in full): the growth was 63.9% (inactive).

Regarding `CC1(C)N=C(N)N=C(N)N1c1ccc(S(=O)(=O)Nc2nccs2)cc1`, the growth was 86.1% (inactive).

As to `CCOc1ncc([N+](=O)[O-])c(OCC)n1`, the growth is 115% (inactive).

As to `Cc1ccc(S(=O)(=O)OC[C@]23CCC(C)(C)C[C@H]2C2=CC[C@@H]4[C@@]5(C)CCCNC(C)(C)[C@@H]5CC[C@@]4(C)[C@]2(C)CC3)cc1`, the growth was 73% (inactive).
